± gives the standard deviation.
Tests used:
[1] = system: MILI (PIWIL2) piRISC loaded with L1MC piRNA (26 nt); assay: pre-steady-state target cleavage rate (min^-1); guide: L1MC piRNA 5'p-UAACUAAAUACUAUGCAAGCUGUAGG; higher = faster piRNA-guided slicing of the target
Outline: (§1)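 Cleave-'n-Seq used a transcribed, DNA-blocked target RNA library at 0.1 nM and active affinity-purified piRISC with one synthetic guide at 1 nM, with or without 500 nM GTSF1 partner protein, in HEPES–potassium acetate buffer at 33 °C for 0–8 or 0–960 min. Uncleaved targets were sequenced and normalised to depth and to weakly complementary targets, and three trials were pooled with k3 capped at 0.0001 min^-1. The pre-steady-state cleavage rate was estimated by a burst-and-steady-state fit.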

[2] = system: EfPiwi piRISC loaded with L1MC piRNA (26 nt); assay: pre-steady-state target cleavage rate (min^-1); auxiliary factor: 500 nM Ephydatia muelleri Gtsf1; guide: L1MC piRNA 5'p-UAACUAAAUACUAUGCAAGCUGUAGG; MIWI and MILI are mouse PIWI proteins and EfPiwi is from a freshwater sponge; tags in brackets are library labels; higher = faster piRNA-guided slicing of the target
Outline: as §1

[3] = auxiliary factor: 500 nM mouse GTSF1
[4] = auxiliary factor: none (no GTSF1)

Sequence | pre-steady-state target cleavage rate [1, 3] | pre-steady-state target cleavage rate [1, 4] | pre-steady-state target cleavage rate [2]
UCCUGCUACAGCUUAGCAUAGUAUUUAGUUA | 0.276 ± 0.014 | 0.0072 ± 0.0026 | 0.0477 ± 0.015
UCCUGCUACAGCUUGGAUAGUAUUUAGUUA | 0.296 ± 0.017 | 0.0119 ± 0.0026 | 0.017 ± 0.0041
UCCUCCUACAGUCUUGCAUAGUAUUUAGUUA | 0.252 ± 0.018 | 0.00736 ± 0.0023 | 0.0171 ± 0.006
UCCUGGAUCAGCUUGGCAUAGUAUUUAGUUA | 0.3 ± 0.061 | 0.00341 ± 0.0025 | 0.0127 ± 0.0034
UCCUGGAUGAGCUUGCAUUGUAUUAAGUUA | 0.0879 ± 0.017 | 0.00381 ± 0.0027 | 0.0041 ± 0.0035
UCCUGGAAUCAGCUUGCAUAGUAUUUAGUUA | 0.278 ± 0.021 | 0.016 ± 0.0034 | 0.0198 ± 0.0068
UCCUGGAUCAAGCUUGCAUAGUAUUUAGUUA | 0.237 ± 0.018 | 0.0103 ± 0.0028 | 0.0542 ± 0.012
UCCUGCUACAUCUUGCAUAGUAUUUAGUUA | 0.239 ± 0.02 | 0.0095 ± 0.0022 | 0.0423 ± 0.014
UCCUGCUACAGGUUGCAUAGUAUUUAGUUA | 0.246 ± 0.011 | 0.013 ± 0.0028 | 0.0242 ± 0.0053
UCCUCCUACAGCUUGGCAUAGUAUUUAGUUA | 0.338 ± 0.057 | 0.00447 ± 0.0021 | 0.0133 ± 0.0047
UCCUCCUAGAGGUUGCAUAGUAUUUAGUUA | 0.205 ± 0.011 | 0.00716 ± 0.0022 | 0.0153 ± 0.0029
UCCUGGUACAGCUUGCAAAGUUUUUAGUUA | 0.0248 ± 0.0088 | 0.00339 ± 0.0029 | 0.00245 ± 0.0024
UCCUGGUAACAGCUUGCAUAGUAUUUAGUUA | 0.244 ± 0.02 | 0.016 ± 0.0044 | 0.0495 ± 0.011
UCCUGGAUCUGCUUGCUUAGUAUUUAGUUA | 0.238 ± 0.017 | 0.00748 ± 0.0024 | 0.0931 ± 0.028
UCCUGCUACAGCCUGCAUAGUAUUUAGUUA | 0.279 ± 0.025 | 0.00704 ± 0.0031 | 0.01 ± 0.0029
UCCUCCUUCAGCUUGCAUAGUAUUUAGUAA | 0.228 ± 0.021 | 0.00401 ± 0.0018 | 0.012 ± 0.005
UCCUCCUACAGCUUGCAUAGUAUUUAGUUUA | 0.333 ± 0.019 | 0.0143 ± 0.0034 | 0.145 ± 0.039
UCCUGGAACAGCUUGCAUAGUAUUCUAGUUA | 0.145 ± 0.032 |  | 0.00277 ± 0.0018
UCCUGGAUGAGCUUGCAUAGUAUUUAAUUA | 0.0516 ± 0.014 |  | 0.00294 ± 0.0025
UCCUCCUACAGGAUGCAUAGUAUUUACAAA | 0.0521 ± 0.011 |  | 0.0028 ± 0.0027

Sequence | pre-steady-state target cleavage rate [1, 3] | pre-steady-state target cleavage rate [1, 4] | pre-steady-state target cleavage rate [2]
UCCUGGAUCAGCAUUGCAUAGUAUUUAGUUA | 0.278 ± 0.024 | 0.0103 ± 0.0029 | 0.0605 ± 0.015
UCCUGCUACAGCUUGCUUAGUAUUUAGUUA | 0.248 ± 0.013 | 0.00684 ± 0.0021 | 0.0201 ± 0.0068
UCCUGGAACAGCUUGCAUAGAAUUUUGUUA | 0.0296 ± 0.01 |  | 0.00229 ± 0.0021
UCCUCACUACAGCUUGCAUAGUAUUUAGUUA | 0.259 ± 0.022 | 0.00971 ± 0.0027 | 0.0191 ± 0.0067
UCCUGGUACUGCAUGCAUAGUAUUUAGUUA | 0.222 ± 0.02 | 0.00932 ± 0.0034 | 0.0111 ± 0.0032
UCCUGCUACAGCUUGCAUAGAAUUUAGUUA | 0.0612 ± 0.014 |  | 0.00582 ± 0.0022
UCCUGGUACAGCUUGCAUAUUAUUUAGUUA | 0.0704 ± 0.01 | 0.00385 ± 0.0027 | 0.00464 ± 0.0037
UCCUGGAUCAGCUUGCAUAGUAUUUAGGUA | 0.0936 ± 0.021 | 0.00336 ± 0.0026 | 0.00436 ± 0.002
UCCUCCUACACCUUGCAUACUAUUUAGUUA | 0.0962 ± 0.025 |  | 0.00578 ± 0.0029
UCCUGGAUCAGCUUGCAUAGAAUUUAGAUA | 0.0147 ± 0.0059 |  | 0.0036 ± 0.0019
UCCUGGAACAGCUAGCAUAGUAUUUACAAA | 0.0718 ± 0.019 |  | 0.00337 ± 0.0029
UCCUCCUACAGCUAGCAUAGUAUUUACAAA | 0.0849 ± 0.018 |  | 0.00397 ± 0.0031
UCCUGGAUGAGCUUGCAUAGUAUUUACAAA | 0.0638 ± 0.018 |  | 0.00416 ± 0.0028
UCCUGGAUGAGCUUGCAUAGUAUUAAGAUA | 0.00532 ± 0.0045 |  | 0.00505 ± 0.003
UCCUGCUUCAGCUUGCAUAGUAUUUAGAAA | 0.195 ± 0.037 |  | 0.00434 ± 0.0021
UCCUCCUACAGCUUGCAUGGUAUUUAGUUA | 0.413 ± 0.019 | 0.00982 ± 0.003 | 0.0681 ± 0.02
UCCUGGAUGUGCUUUCAUAGUAUUUAGUUA | 0.126 ± 0.018 | 0.00919 ± 0.0024 | 0.0041 ± 0.0024
UCCUGGAUCAGCUUGGAUAGUAAUUAGUUA | 0.167 ± 0.018 | 0.00352 ± 0.0023 | 0.00256 ± 0.0025
UCCUGGAACAGCUUGCAUAGUAUUUAUUUA | 0.113 ± 0.026 |  | 0.00534 ± 0.0034
UCCUCCAACAGCUUGCAUAGUAUUUUGUUA | 0.108 ± 0.019 |  | 0.00594 ± 0.0025

Sequence | pre-steady-state target cleavage rate [1, 3] | pre-steady-state target cleavage rate [1, 4] | pre-steady-state target cleavage rate [2]
UCCUCCUACAGUUUGCAUAGUAUUUAGUUA | 0.299 ± 0.013 | 0.00895 ± 0.0021 | 0.0845 ± 0.021
UCCUCCUACUGCUUGCAUAGUAUUUACUUA | 0.0701 ± 0.013 |  | 0.00299 ± 0.0029
UCCUCCUACAGCUUGCAUAGUAUUCUAGUUA | 0.316 ± 0.039 | 0.00537 ± 0.0026 | 0.00344 ± 0.0019
UCCUCCUACAGCUUGCAUAGUUUUUACUUA | 0.036 ± 0.0086 |  | 0.00304 ± 0.0026
UCCUGGAUGAGCAUGCAUAGUAUUUAGAAA | 0.121 ± 0.025 |  | 0.00289 ± 0.0024
UCCUGCAACAGCUUCCAUAGUAUUUAGUUA | 0.112 ± 0.03 |  | 0.00273 ± 0.0014
UCCUGGAACAGCUUGCUUAGUAUUUAGAUA | 0.176 ± 0.017 |  | 0.00448 ± 0.0027
UCCUGGAUGUCCUUGCAUAGUAUUUAGUCA | 0.0898 ± 0.017 |  | 0.00415 ± 0.004
UCCUGGUACAGGUUGCAUAGUAUUUAGAUA | 0.195 ± 0.054 |  | 0.00271 ± 0.0024
UCCUGGAUGUCGUGUGCAUAGUAUUUAGUUA | 0.102 ± 0.015 | 0.00602 ± 0.0035 | 0.0038 ± 0.0033
UCCUGGAUGUCCUUGCAUACUAUUUAGUUA | 0.0324 ± 0.01 | 0.00339 ± 0.0025 | 0.00333 ± 0.0024
UCCUGGAUGUGCUUGCAUAGUAUUCAGUUA | 0.0572 ± 0.015 |  | 0.00279 ± 0.0024
UCCUCCAACAGCUUGCAUAGAAUUUAGUUA | 0.07 ± 0.014 |  | 0.00468 ± 0.0016
UCCUGGAACAGCUUGCAUAGGUAUUUAGUUA |  | 0.00517 ± 0.0026 | 0.00262 ± 0.0026
UCCUGCUACAGCUUGCAUUGUAUUUACAAA | 0.0245 ± 0.01 |  | 0.00313 ± 0.0028
UCCUGCUACAGCUUGCAUAGUAUUUACUUA | 0.171 ± 0.032 |  | 0.00356 ± 0.0027
UCCUCCUACAGCUUGCAUAGUUAAUAGUAA | 0.0122 ± 0.0056 |  | 0.00511 ± 0.003
UCCUGGAUCAGCUUGCAUAGUAAUUAGAAA | 0.0807 ± 0.02 |  | 0.00582 ± 0.0028
